The full data set covers some 8,800 targets. This sample favours those with a hit. About 0.5% of all pairs of compound and target were hits.

Chain of UniProt Q7L0Q8 (Q7L0Q8 whole entry, looked up): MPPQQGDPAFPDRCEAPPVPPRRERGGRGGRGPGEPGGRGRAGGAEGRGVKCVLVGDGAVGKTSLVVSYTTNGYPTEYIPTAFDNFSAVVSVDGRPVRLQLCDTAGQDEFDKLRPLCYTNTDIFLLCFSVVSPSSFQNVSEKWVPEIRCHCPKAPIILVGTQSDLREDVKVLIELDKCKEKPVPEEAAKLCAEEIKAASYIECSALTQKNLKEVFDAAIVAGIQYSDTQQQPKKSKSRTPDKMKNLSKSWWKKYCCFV
Chain of UniProt Q8WXA3 (Q8WXA3 whole entry, looked up): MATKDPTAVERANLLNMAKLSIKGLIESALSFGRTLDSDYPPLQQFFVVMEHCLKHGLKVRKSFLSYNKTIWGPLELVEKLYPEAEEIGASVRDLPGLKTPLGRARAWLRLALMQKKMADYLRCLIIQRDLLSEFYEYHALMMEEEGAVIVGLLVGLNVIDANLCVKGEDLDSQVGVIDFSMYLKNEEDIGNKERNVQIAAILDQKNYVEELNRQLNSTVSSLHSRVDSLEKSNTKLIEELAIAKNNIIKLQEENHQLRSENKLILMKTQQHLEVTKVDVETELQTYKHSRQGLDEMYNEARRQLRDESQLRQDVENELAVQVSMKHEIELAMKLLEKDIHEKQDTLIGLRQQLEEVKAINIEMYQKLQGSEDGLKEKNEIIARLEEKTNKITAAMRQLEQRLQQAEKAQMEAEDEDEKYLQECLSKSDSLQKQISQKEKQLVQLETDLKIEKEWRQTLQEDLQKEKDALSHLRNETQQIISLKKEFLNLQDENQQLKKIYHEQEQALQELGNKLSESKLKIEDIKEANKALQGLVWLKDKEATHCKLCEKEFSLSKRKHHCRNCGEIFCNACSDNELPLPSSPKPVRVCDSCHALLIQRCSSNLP
Chain of UniProt Q9UPW6 (Q9UPW6 whole entry, looked up): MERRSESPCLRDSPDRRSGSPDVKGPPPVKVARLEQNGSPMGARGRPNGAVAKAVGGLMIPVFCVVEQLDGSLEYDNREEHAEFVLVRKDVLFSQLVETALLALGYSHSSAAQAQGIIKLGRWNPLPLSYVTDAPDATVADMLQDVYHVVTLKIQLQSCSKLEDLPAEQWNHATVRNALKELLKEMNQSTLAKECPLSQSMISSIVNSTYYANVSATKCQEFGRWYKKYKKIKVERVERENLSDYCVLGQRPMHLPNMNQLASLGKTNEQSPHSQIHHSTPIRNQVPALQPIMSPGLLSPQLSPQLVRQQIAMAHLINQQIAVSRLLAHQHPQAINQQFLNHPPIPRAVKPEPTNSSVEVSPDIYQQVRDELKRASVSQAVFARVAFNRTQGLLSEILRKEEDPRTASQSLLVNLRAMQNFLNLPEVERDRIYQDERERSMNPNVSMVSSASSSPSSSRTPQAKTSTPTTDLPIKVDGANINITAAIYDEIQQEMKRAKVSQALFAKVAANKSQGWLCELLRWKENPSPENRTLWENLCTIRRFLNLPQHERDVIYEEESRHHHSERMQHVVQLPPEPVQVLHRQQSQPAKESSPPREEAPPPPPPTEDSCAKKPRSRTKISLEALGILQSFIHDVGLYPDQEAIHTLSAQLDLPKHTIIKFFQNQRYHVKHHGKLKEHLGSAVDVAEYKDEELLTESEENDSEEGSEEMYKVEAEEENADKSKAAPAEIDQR
Chain of UniProt Q99496 (Q99496 whole entry, looked up): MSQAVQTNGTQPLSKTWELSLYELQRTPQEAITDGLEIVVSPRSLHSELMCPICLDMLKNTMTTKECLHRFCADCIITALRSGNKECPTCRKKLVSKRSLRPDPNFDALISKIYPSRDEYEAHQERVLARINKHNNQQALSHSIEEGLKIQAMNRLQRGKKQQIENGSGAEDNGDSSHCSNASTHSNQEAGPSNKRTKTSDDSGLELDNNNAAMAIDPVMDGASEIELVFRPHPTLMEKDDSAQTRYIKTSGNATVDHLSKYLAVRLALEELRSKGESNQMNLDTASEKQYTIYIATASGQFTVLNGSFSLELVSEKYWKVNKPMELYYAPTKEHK
Chain of UniProt O75582 (O75582 whole entry, looked up): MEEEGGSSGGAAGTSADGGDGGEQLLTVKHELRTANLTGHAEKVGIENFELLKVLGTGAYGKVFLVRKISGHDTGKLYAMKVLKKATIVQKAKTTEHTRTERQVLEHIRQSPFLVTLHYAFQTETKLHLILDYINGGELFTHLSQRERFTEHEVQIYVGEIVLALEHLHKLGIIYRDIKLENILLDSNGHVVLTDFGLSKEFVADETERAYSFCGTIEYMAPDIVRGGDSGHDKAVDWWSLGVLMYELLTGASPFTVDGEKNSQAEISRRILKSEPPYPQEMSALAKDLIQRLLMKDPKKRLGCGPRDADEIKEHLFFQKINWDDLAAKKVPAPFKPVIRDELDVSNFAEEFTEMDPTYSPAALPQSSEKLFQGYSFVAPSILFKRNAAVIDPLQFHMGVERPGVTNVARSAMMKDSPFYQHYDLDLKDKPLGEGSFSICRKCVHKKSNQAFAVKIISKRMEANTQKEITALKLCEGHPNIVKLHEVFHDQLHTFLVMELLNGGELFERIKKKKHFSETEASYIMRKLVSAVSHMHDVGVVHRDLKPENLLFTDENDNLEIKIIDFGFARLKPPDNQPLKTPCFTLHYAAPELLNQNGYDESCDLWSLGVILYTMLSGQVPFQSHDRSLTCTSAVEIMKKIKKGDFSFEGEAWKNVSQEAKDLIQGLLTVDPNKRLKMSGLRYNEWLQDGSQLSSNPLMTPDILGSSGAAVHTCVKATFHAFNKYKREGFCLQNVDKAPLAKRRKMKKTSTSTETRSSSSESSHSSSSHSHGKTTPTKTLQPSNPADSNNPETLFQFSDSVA
Chain of UniProt O15027 (O15027 whole entry, looked up): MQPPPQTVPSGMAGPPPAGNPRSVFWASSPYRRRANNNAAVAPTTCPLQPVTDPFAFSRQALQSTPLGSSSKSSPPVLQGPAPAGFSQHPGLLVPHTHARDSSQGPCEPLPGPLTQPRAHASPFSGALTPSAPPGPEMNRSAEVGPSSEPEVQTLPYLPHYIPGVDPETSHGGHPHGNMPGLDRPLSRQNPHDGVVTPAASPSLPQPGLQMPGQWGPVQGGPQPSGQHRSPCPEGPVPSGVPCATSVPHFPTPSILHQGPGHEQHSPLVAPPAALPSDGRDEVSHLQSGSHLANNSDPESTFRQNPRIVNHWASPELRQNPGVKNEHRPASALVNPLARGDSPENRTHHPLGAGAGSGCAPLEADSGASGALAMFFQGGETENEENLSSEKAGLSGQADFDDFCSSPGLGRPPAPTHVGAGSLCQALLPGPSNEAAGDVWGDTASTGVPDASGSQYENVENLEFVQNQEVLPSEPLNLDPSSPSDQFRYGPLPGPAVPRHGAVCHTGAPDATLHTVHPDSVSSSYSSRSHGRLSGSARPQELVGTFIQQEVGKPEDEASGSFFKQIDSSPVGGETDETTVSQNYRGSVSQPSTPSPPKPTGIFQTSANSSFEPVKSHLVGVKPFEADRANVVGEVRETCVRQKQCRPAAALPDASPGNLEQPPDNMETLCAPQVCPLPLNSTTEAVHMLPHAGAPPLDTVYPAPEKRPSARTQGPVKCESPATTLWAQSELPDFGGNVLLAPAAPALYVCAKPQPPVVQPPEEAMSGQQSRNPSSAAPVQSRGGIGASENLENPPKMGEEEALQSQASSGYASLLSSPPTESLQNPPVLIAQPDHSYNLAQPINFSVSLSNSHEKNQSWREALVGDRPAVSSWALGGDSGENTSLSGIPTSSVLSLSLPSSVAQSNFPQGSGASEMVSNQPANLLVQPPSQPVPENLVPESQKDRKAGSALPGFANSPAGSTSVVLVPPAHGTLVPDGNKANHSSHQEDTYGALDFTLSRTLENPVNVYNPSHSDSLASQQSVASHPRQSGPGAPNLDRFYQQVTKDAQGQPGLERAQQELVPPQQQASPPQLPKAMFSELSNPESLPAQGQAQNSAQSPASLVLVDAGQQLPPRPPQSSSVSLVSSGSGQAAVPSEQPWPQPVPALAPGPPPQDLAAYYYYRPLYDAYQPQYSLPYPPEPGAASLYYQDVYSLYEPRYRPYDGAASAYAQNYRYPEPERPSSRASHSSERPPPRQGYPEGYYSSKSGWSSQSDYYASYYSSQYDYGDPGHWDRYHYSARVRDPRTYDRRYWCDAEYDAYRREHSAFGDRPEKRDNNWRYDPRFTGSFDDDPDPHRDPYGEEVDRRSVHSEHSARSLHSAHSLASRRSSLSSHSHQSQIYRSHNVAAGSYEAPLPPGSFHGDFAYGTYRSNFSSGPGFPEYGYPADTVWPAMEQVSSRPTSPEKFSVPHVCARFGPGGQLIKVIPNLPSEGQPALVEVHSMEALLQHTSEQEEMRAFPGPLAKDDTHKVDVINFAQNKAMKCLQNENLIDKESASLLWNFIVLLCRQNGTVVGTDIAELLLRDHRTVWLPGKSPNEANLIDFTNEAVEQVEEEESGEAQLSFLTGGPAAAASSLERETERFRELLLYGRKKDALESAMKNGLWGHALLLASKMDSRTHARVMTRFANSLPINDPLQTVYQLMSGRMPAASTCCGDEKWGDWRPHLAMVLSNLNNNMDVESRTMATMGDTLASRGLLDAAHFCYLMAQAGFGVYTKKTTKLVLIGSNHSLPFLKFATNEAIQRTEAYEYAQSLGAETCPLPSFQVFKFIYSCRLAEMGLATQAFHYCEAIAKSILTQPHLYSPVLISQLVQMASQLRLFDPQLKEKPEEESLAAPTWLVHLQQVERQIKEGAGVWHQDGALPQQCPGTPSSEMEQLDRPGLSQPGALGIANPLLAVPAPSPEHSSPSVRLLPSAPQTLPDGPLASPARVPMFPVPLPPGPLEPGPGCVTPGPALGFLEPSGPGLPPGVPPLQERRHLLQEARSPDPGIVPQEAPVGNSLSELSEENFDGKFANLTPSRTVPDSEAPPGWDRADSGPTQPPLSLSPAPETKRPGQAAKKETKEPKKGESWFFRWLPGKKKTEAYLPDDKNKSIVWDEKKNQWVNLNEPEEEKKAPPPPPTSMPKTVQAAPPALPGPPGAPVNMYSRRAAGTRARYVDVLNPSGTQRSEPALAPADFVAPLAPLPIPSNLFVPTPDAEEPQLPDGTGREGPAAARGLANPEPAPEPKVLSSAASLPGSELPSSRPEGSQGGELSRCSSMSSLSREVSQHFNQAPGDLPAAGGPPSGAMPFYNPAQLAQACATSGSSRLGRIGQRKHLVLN

Compound in one assay: C1=CC=C(C=C1)C2=NC(=C(N2)C3=CC=NC=C3)C4=CC(=C(C=C4)Cl)O
As to the kind of experiment: log2 fold change, soluble protein after heating vs DMSO (PISA); higher = thermal stabilisation; K562 lysate, 10 uM; active = over 0.2 and 3.5 SD of the protein, either way, in both replicates (recomputed). A digest of the protocol:
(§1)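 Pellets of K562 cells were dounce-homogenised in PBS pH 7.4 with 1 mM MgCl2, and the crude extract was held at 1 mg/mL protein for a 30 min treatment with 10 μM compound. Aliquots were heated for 3 min over 48°C-58°C and pooled before NP-40 was added to 0.5% at 4°C. The supernatant from 21,000xg for 90 min was quantified by TMTpro 16plex LC-MS/MS with channel sums equalised. Values are reported from duplicates as log-two fold change in thermal stability relative to solvent controls.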
As to RMI2 (UniProt Q96E14), the log2 fold change is 0.002 (inactive).
Same read-out and setting: next, SATB2 (UniProt Q9UPW6): -0.006 (inactive); SCNM1 (UniProt Q9BWG6): -0.005 (inactive); SEC16A isoform 3 (UniProt O15027): 0.41 (inactive).
The same measure, in the same setting: the figure for RPS6KA3 (UniProt P51812) is 0.026 (inactive).
Regarding RHOU (UniProt Q7L0Q8), the log2 fold change is 0.002 (inactive).
Regarding SEC16A isoform 2 (UniProt O15027), the log2 fold change was -0.07 (inactive).
Still for that read-out and setting: next, RAD54L (UniProt Q92698): -0.071 (inactive).
Regarding RDH11 (UniProt Q8TC12), the log2 fold change is 0.006 (inactive).
On to RXRA (UniProt P19793), for which the log2 fold change was -0.025 (inactive).
Same read-out and setting: next, RAD17 (UniProt O75943): -0.047 (inactive); QSER1, A0A3B3IRW6: -0.006 (inactive); S100A6 (UniProt P06703): -0.196 (inactive).
Take RPS6KA5 (UniProt O75582): the log2 fold change was 0.023 (inactive).
Same read-out and setting: next, RUFY2 isoform 1 (UniProt Q8WXA3): -0.099 (inactive).
On the same count and under the same terms, the figure for RYR1 (UniProt P21817) is -0.025 (inactive); for RNF17 (UniProt Q9BXT8) it is 0.013 (inactive); for RNF2 (UniProt Q99496) it is 0.002 (inactive).
Take RNPC3 (UniProt Q96LT9): the log2 fold change is 0.011 (inactive).
Still for that read-out and setting: next, ROBO2 isoform 3 (UniProt Q9HCK4): 0.008 (inactive).

Compound in the next assay: C1=CC=C2C(=C1)C3=NNC4=CC=CC(=C43)C2=O
The description is as above. A digest of the protocol:
as §1
As for RAD54L2 (UniProt Q9Y4B4), the log2 fold change was 0.002 (inactive).
Take RMI2 (UniProt Q96E14): the log2 fold change was -0.121 (inactive).
The same measure, in the same setting: the figure for SATB2 (UniProt Q9UPW6) is 0.031 (inactive); for SAP30 (UniProt O75446) it is 0.013 (inactive).
Take RNF170 (UniProt Q96K19): the log2 fold change was -0.577 (inactive).
Consider RPS6KA3 (UniProt P51812), for which the log2 fold change was 0.328 (inactive).
For RHOU (UniProt Q7L0Q8), the log2 fold change was 0.061 (inactive).
Still for that read-out and setting: the figure for RAB5IF isoform 5 (UniProt Q9BUV8) is -0.036 (inactive).
Still for that read-out and setting: the figure for RXRB isoform 3 (UniProt P28702) is -0.039 (inactive).
For RDH11 (UniProt Q8TC12), the log2 fold change is -0.065 (inactive).
Same read-out and setting: next, SEMA4G isoform 2 (UniProt Q9NTN9): -0.011 (inactive); RAD17 (UniProt O75943): -0.458 (active); RHBDD1 (UniProt Q8TEB9): -0.056 (inactive).
The same measure, in the same setting: the figure for RAP1B (UniProt F5GZG1) is -0.08 (inactive); for QSER1, A0A3B3IRW6 it is 0.059 (inactive).
The same measure, in the same setting: next, S100A6 (UniProt P06703): 0.02 (inactive).
With RPS6KA5 (UniProt O75582), the log2 fold change is 0.152 (inactive).
For the target SELENOK (UniProt Q9Y6D0), the log2 fold change was 0.044 (inactive).
The same measure, in the same setting: the figure for RUFY2 isoform 1 (UniProt Q8WXA3) is 0 (inactive).
The same measure, in the same setting: next, RNF2 (UniProt Q99496): -0.01 (inactive).

The values are drawn from the supplement of paper PMC10849652.
